Source: PubChem
The full list was thinned out, with hits kept by preference.
GRP78 ERSR act: ER stress response induction in glioma; U87-MG GRP78 promoter luciferase reporter, 16 h; Potency, µM, without a hit: top-dose activation, actives largely listed as activators; actives 0.02% (n = 420,000); AID 602332; also: series mostly up to about 76 µM; % of control where 0% means no effect; nearly all actives have a fitted effect of over 35% in size
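ERSR induction read as luciferase luminescence (Bright-Glo, 10 min at room temperature) in stably transfected human U87-MG glioma cells exposed to compounds for 16 h, using GRP78 as sensor.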
12-LOX inh: ALOX12 (human) lipoxygenase inhibition. Potency, µM (highest dose often 108 µM), inactives show top-dose activity change, negative = inhibition, most hits filed as inhibitors. AID 1671190. purified 12hLO, xylenol orange hydroperoxide absorbance. actives 1.1% (n = 580,000). P18054; also: % is scaled to controls: 0 for no effect and ±100 for the full control effect
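Purified human 12hLO (150 nM final) in 25 mM Hepes, 0.01% Triton X-100, pH 7.0 was preincubated 15 min at room temperature with compound. Then 40 uM arachidonic acid was added, 30 min. Hydroperoxide was read by Fe-XO absorbance ratio 573/405 nm.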
Sfp inh: Sfp phosphopantetheinyl transferase inhibition. Q9F4F7. Biochemical Sfp PPTase activity, qHTS. Potency, µM, for inactives: largest response in the series, negative = inhibition, usual class: inhibitors. actives 3.5% (n = 310,000). AID 1490;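 also: the enzyme is Sfp with the accession as filed and its product quenches rhodamine fluorescence; 0% = enzyme reaction without inhibitor and -100% = no enzyme wells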
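Sfp 15 nM + cpd, 15 min RT; start w/ rhodamine-CoA 5 uM, BHQ-2-YbbR 12.5 uM (final); 50 mM Hepes pH 7.6, 10 mM MgCl2, 0.01% NP-40, 0.01% BSA; read 525/598 nm at 0 and 30 min.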
G9a inh: inhibitors of human histone lysine methyltransferase G9a; Q96KQ7; actives 8.8% (n = 350,000); G9a H3K9 monomethylation, AlphaScreen, 2 h; Potency, µM (titrated, usually from 102 µM), for the others: at the highest dose activity, negative = inhibition, usual class: inhibitors; AID 504332; also: % is scaled to controls: 0 for no effect and ±100 for the full control effect; nearly all actives have a fitted effect of over 75% in size
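Methyltransferase reactions run at room temperature for 2 h (20 nM enzyme, 500 nM biotin-H3K9 peptide, 20 uM SAM) after a 15 min compound preincubation; product detected by AlphaScreen beads and anti-H3K9me1 antibody.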
VDR inh: inhibitors of human vitamin D receptor. P11473. VDR-SRC2-3 peptide fluorescence polarization, 2 h. Potency, µM, for inactives: max response, negative = inhibition, actives largely listed as inhibitors. actives 0.93% (n = 400,000); also: % is scaled to controls: 0 for no effect and ±100 for the full control effect
Target sequence (P11473 whole entry, looked up): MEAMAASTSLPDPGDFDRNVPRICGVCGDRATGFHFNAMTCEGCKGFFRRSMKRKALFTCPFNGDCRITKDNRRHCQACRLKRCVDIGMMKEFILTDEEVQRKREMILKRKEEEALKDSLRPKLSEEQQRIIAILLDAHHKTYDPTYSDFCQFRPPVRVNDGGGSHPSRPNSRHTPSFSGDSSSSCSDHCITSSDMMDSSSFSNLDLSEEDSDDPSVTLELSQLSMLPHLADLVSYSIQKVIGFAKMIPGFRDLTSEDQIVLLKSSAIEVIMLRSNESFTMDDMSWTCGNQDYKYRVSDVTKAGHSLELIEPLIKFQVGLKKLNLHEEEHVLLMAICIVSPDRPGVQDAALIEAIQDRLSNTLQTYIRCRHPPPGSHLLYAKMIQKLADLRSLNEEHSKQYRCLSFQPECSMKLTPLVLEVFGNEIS
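Two reagent solutions held at 4 deg C in the dark were dispensed, compounds pinned at 23 nl, and the mixture incubated 2 h at room temperature. Read-out: fluorescence polarization of VDR–SRC2-3 peptide binding.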
* = called active by the depositor; ? = inconclusive; . = not tested or not shown; [ ] = another dose, or the depositor's remark. Calls follow the shape of the dose curve; as a rule, active = well fitted curve in the direction sought with a large enough effect; inconclusive = small, poorly fitted or top-dose-only effect, or another doubt; inactive = no such curve, though single readings can be large; an effect the other way counts as inactive or inconclusive. Potency is read from the fitted curve at half-maximal effect.

SMILES	GRP78 ERSR act	12-LOX inh	Sfp inh	G9a inh	VDR inh
Cc1cccc(OCCSc2nc3cc(S(=O)(=O)N(C)C)ccc3o2)c1	.	-18.7%	.	.	.
CCOCC1(C)COc2ccc(C(=O)Nc3ccccn3)cc2N1 (configuration not stated)	.	51.9%[176 µM]	.	.	.
COC1=C(Nc2ccc(OC)cc2)C(=O)c2ccccc2C1=O	-0.4%	-7.6%	?	10µM*	?
CCCCNC(=O)Cc1c[nH]c2ccccc12	.	-1.6%	.	.	.
CCOc1ccccc1NC(=O)Cc1nn(C)c(=O)c2ccccc12	.	6.8%	.	.	.
CC(=O)c1cccc(NC(=S)N2CCN(S(=O)(=O)c3ccccc3)CC2)c1	-3.2%	23.5%	-22.3%	44.7µM*	-10.5%
CC(C)(C)NC(=S)NNC(=O)[C@H]1C[C@@H]1c1ccccc1	1.2%	121.4%	22.8%	12.6%[59 µM]	9.3%
COc1ccccc1C(=O)Oc1ccc(F)cc1C(=O)/C=C/c1ccccc1Cl	.	-7.2%	.	.	.
CCN1CCN(c2ccc(S(=O)(=O)N3CCCCC3)cc2NC(=O)c2ccc(C)o2)CC1	-2.2%	.	.	39.8µM*	-10.2%
CSc1ccccc1NC(=O)c1ccccc1C(F)(F)F	.	-27.6%	.	.	.
CC(CCc1ccccc1)NC(=O)CN1CCSc2ccccc21 (configuration not stated)	-4.6%	-97.4%	?	31.6µM*	-15.2%
Cc1ccc(C)c2[nH]c(=O)c(C(c3nnnn3CCc3ccccc3)N3CCOCC3)cc12 (configuration not stated)	0.0%	11.5%	7.2%	-13.0%[59 µM]	16.6%
CC1(C)CC(=O)C(=Cc2cn(-c3ccccc3)nc2-c2ccccc2)C(=O)C1	-3.1%	4.1%	.	.	?
Cn1nc(C(=O)Nc2ccccc2Br)c2ccccc2c1=O	.	-29.2%	.	.	.
O=[N+]([O-])c1c(Nc2ccc(O)cc2)cc(N2CCOCC2)c2nonc12	1.0%	-13.3%	-6.6%	-15.4%[59 µM]	-18.3%
C=CCC1Cc2c(cccc2[N+](=O)[O-])C(CC=C)N1 (configuration not stated)	-0.8%	?	2.4%	50.1µM*	-10.9%
Cc1nnc(SCC(=O)Nc2sc3c(c2C#N)CCC(C)C3)n1Cc1ccccc1 (configuration not stated)	.	20µM*	.	.	.
COc1ccc(N/N=C(/C(N)=O)C2=NC(C)(C)Cc3ccccc32)cc1	-4.3%	?	28.2µM*	14.1µM*	-21.6%
CCn1c(CNc2nc(-c3ccccc3)cs2)nnc1SCC(=O)NCc1ccco1	-3.9%	0.0%	56.2µM*	50.1µM*	?
CCN(CC)P(=O)(Nc1cccc(C(F)(F)F)c1)c1ccc(N(C)C)cc1NC(=O)c1ccco1 (configuration not stated)	-2.8%	-6.9%	15.8%	31.6µM*	-3.6%
O=C1C(=O)N(C2CCS(=O)(=O)C2)C(c2cccc(O)c2)/C1=C(/O)c1ccc(Cl)cc1 (configuration not stated)	-3.0%	?	10.9%	31.6µM*	1.4%
CCCCn1c(=O)[nH]c(=O)c2c1nc(-c1ccccc1F)n2Cc1ccccc1	-1.8%	-24.7%	?	-48.9%	-7.9%
CCOc1ccccc1CNCc1cccn1-c1nnc(N2CCN(c3ccccc3)CC2)s1	-2.9%	-15.3%	.	14.1µM*	8.2%
COC(=O)CSc1nc(N)c(C#N)c(-c2ccco2)c1C#N	-2.5%	12.3%	-28.6%	-5.7%[59 µM]	-8.0%
C=C1c2ccccc2NC(=O)N1c1ccc(C)cc1	2.8%	0.0%	-0.2%	8.91µM*	-10.4%
SMILES	GRP78 ERSR act	12-LOX inh	Sfp inh	G9a inh	VDR inh
Cn1c(CNC(=O)CSc2n[nH]c(-c3ccccc3Cl)n2)nc2ccccc21	-1.0%	-7.1%	.	28.2µM*	7.3%
CC(C)(C)c1cc[n+](-c2[nH]c(=O)sc2/C=N/NC(=O)c2ccccc2[O-])cc1	13.4%	3.8%	-1.4%	79.4µM*	-3.0%
O=C1CCC2(CC1)NC(=O)N(c1ccccc1)N2	-2.8%	?	10.4%	7.08µM*	2.1%
CCOC(=O)N1CCc2c(sc(NCc3sccc3C)c2C(=O)Nc2ccc(OC)cc2OC)C1	.	?	.	3.55µM*	-26.9%
CSCCOc1ccc(-c2ccccc2)cc1	.	-3.5%	.	.	.
COC1=C/C(=C/c2c(N)n3nc(-c4ccc(C)cc4)sc3nc2=O)C=CC1=O	1.9%	?	-5.8%	?	5.0%
COc1ccc(Cl)cc1N/C(N)=N/c1nc(C)cc(=O)[nH]1	-3.0%	7.6%	-12.6%	20µM*	?
COC(=O)c1ccc(NC(=O)CN2C(=O)CNC2=O)cc1	-0.4%	20.5%	13.6%	12.6µM*	6.4%
CC(C)NC(=O)/C(=C/c1ccc(-c2cccc(C(F)(F)F)c2)o1)NC(=O)c1ccccc1	.	3.0%	.	.	.
